This is an account of results in PubChem BioAssay (NCI).

Test systems include SK-MEL-2 melanoma; EKVX NSCLC; SN12C renal; UO-31 renal; TK-10 renal; ACHN renal; CAKI-1 renal; A498 renal; CCRF-CEM leukemia; MOLT-4 leukemia; SR leukemia; RPMI-8226 leukemia; OVCAR-8 ovarian; OVCAR-5 ovarian; OVCAR-4 ovarian; SK-OV-3 ovarian; OVCAR-3 ovarian; HS 578T breast; NCI/ADR-RES ovarian; IGROV1 ovarian.
Experiment in all cases: NCI-60 one-dose screen, 48 h (100 = growth as untreated, 0 = no growth, -100 = all killed)
What all share (conditions): 10 µM

About 83,000 compounds went through this panel and 20% of them were active in at least one assay; those are over-represented in the sample as a whole.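 Assay: single dose, 48 h. Readout: percent growth (0 = no net growth; negative = cell death). Active: <10.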 Unmarked numbers belong to inactive results. Activity calls are given as the source filed them.

As to `COC(=O)c1cc2oc(/C=C3/SC(=S)N(N)C3=O)cc2n1Cc1ccccc1`, the growth in the experiment with SK-MEL-2 melanoma was -14% (active); in the experiment on EKVX NSCLC it was 55.8%; in the experiment on SN12C renal, 63.5%; in the experiment on UO-31 renal it was -22.1% (active); with TK-10 renal it was -4.58% (active); in the experiment with ACHN renal, 48.5%. The growth in the experiment with CAKI-1 renal was 60.2%; in the experiment with A498 renal, -76.4% (active); with CCRF-CEM leukemia, 6.84% (active); in the experiment on MOLT-4 leukemia, 4.64% (active); in the experiment with SR leukemia, 20.8%; in the experiment on RPMI-8226 leukemia, -4.46% (active). In addition, the growth in the experiment on OVCAR-8 ovarian was 31.1%; with OVCAR-5 ovarian, 72.6%; with OVCAR-4 ovarian, 51%; in the experiment with SK-OV-3 ovarian, 98.2%; with OVCAR-3 ovarian, 55%; with HS 578T breast it was -27.4% (active). Further, the growth in the experiment on NCI/ADR-RES ovarian was 52.5%.
Consider `NC(N)=N/N=C(\N=Nc1ccccc1)c1ccc(Cl)cc1`, for which the growth is 52.5% in the experiment with SK-MEL-2 melanoma; 49.2% in the experiment with EKVX NSCLC; 76.3% with SN12C renal; 4.05% (active) in the experiment with UO-31 renal; 65.8% in the experiment on TK-10 renal; 25.1% with ACHN renal. Further, the growth with CAKI-1 renal is 1.66% (active); in the experiment with A498 renal, 14.7%; with CCRF-CEM leukemia, -4.7% (active); in the experiment with MOLT-4 leukemia it was 2.47% (active); in the experiment with OVCAR-8 ovarian it was 26.2%; with OVCAR-5 ovarian, 24.9%. Further, the growth is 51.8% with OVCAR-4 ovarian; 55.5% in the experiment on SK-OV-3 ovarian; 12.6% in the experiment on OVCAR-3 ovarian; 65.2% in the experiment on HS 578T breast; 8.53% (active) in the experiment on NCI/ADR-RES ovarian.
Regarding `COc1ccc(/C=C/c2nnc(/C=C/c3ccc(OC)c(OC)c3)o2)cc1OC`, the growth in the experiment with SK-MEL-2 melanoma was 20.3%; in the experiment on EKVX NSCLC, 36.9%; in the experiment on SN12C renal, 22.1%; with UO-31 renal, 37.4%; in the experiment on TK-10 renal it was 45.5%; in the experiment with ACHN renal, 45.4%. Besides, the growth in the experiment with CAKI-1 renal is 51.4%; in the experiment with A498 renal, 31.4%; in the experiment on MOLT-4 leukemia, 20.3%; in the experiment with SR leukemia it was 11.6%; in the experiment with RPMI-8226 leukemia, 34%; with OVCAR-8 ovarian it was 42.1%. Besides, the growth was 41.3% in the experiment with OVCAR-5 ovarian; 57.6% in the experiment with OVCAR-4 ovarian; 34.1% in the experiment with SK-OV-3 ovarian; 22.5% in the experiment with IGROV1 ovarian; 17.6% in the experiment with OVCAR-3 ovarian; 43.6% with HS 578T breast. Besides, the growth with NCI/ADR-RES ovarian was 13.6%.
Turning to `Cc1ccc(/C=C2/C(=O)N(C)c3ccc(S(=O)(=O)Nc4ccc(C(C)(C)C)cc4)cc32)s1`, the growth in the experiment on SK-MEL-2 melanoma was 94.3%; with EKVX NSCLC, 103%; with SN12C renal, 78.9%; in the experiment with UO-31 renal, 73.4%; in the experiment on TK-10 renal it was 90.9%; in the experiment with ACHN renal, 56%. The growth was 45% with CAKI-1 renal; 90.8% in the experiment on A498 renal; 73.3% in the experiment on MOLT-4 leukemia; 57.9% with SR leukemia; 55.6% in the experiment on RPMI-8226 leukemia; 41.3% with OVCAR-8 ovarian. The growth in the experiment with OVCAR-5 ovarian was 73%; in the experiment on OVCAR-4 ovarian it was 44.4%; with SK-OV-3 ovarian, 89.6%; with IGROV1 ovarian it was 70.8%; with OVCAR-3 ovarian, 88.3%; in the experiment with HS 578T breast, 88.7%. In addition, the growth with NCI/ADR-RES ovarian was 55.8%.
With `CCN1C(=O)CC(SC2CC(=O)N(CC)C2=O)C1=O` (centres undefined), the growth with SK-MEL-2 melanoma is 93.6%; in the experiment on EKVX NSCLC it was 95.9%; in the experiment on SN12C renal it was 98.6%; with UO-31 renal, 80.2%; with TK-10 renal it was 89.4%; with ACHN renal it was 106%. The growth is 95.1% in the experiment on CAKI-1 renal; 74.9% in the experiment with A498 renal; 94.1% in the experiment with CCRF-CEM leukemia; 72% with MOLT-4 leukemia; 109% with OVCAR-8 ovarian; 106% in the experiment with OVCAR-5 ovarian. For the same compound, the growth in the experiment with OVCAR-4 ovarian was 102%; in the experiment on SK-OV-3 ovarian it was 103%; in the experiment on IGROV1 ovarian, 107%; with OVCAR-3 ovarian, 107%; with HS 578T breast it was 101%; with NCI/ADR-RES ovarian, 98.7%.
Consider `COc1ccc(C(c2ccc(OCCN(C)C)cc2)c2cc3ccccc3c3ccccc23)cc1` (centres undefined), for which the growth is 86.4% in the experiment with SK-MEL-2 melanoma; 56.6% in the experiment on EKVX NSCLC; 64.4% with SN12C renal; 72.2% in the experiment with UO-31 renal; 88% with TK-10 renal; 21.6% in the experiment with ACHN renal. Further, the growth in the experiment with CAKI-1 renal was 76.5%; with A498 renal it was 101%; with MOLT-4 leukemia it was 5.83% (active); with SR leukemia it was -30.6% (active); in the experiment with RPMI-8226 leukemia it was 13.2%; with OVCAR-8 ovarian, 70.2%. For the same compound, the growth with OVCAR-5 ovarian was 79.3%; in the experiment on OVCAR-4 ovarian it was 77.9%; with SK-OV-3 ovarian, 106%; in the experiment on IGROV1 ovarian, 61.7%; in the experiment on OVCAR-3 ovarian, 62.6%; with HS 578T breast it was 75.1%. In the experiment with NCI/ADR-RES ovarian, the growth was 68.1%.
On to `CCOC(=O)c1cocc1C(=O)O`, for which the growth in the experiment with SK-MEL-2 melanoma is 105%; with EKVX NSCLC it was 103%; in the experiment with SN12C renal, 105%; in the experiment with UO-31 renal it was 93.3%; in the experiment with TK-10 renal, 118%; in the experiment on ACHN renal it was 111%. Moreover, the growth in the experiment on CAKI-1 renal was 107%; with A498 renal, 112%; in the experiment with CCRF-CEM leukemia, 74.1%; in the experiment with MOLT-4 leukemia, 86.5%; with RPMI-8226 leukemia, 114%; with OVCAR-8 ovarian, 105%. For the same compound, the growth was 105% in the experiment with OVCAR-5 ovarian; 100% with OVCAR-4 ovarian; 106% in the experiment with SK-OV-3 ovarian; 113% in the experiment with IGROV1 ovarian; 103% in the experiment with OVCAR-3 ovarian; 100% with HS 578T breast. Also, in the experiment on NCI/ADR-RES ovarian, the growth is 107%.
`O=C(N/N=C/c1cc([N+](=O)[O-])ccc1O)c1cccc2ccccc12`: the growth is 66.4% in the experiment on SK-MEL-2 melanoma; 33.5% with EKVX NSCLC; 51.1% in the experiment on SN12C renal; 19.1% in the experiment with UO-31 renal; 46.3% in the experiment with TK-10 renal; 15.7% with ACHN renal. The growth in the experiment with CAKI-1 renal is 19.9%; in the experiment on A498 renal, 62.4%; with CCRF-CEM leukemia, -8.77% (active); in the experiment on MOLT-4 leukemia it was 9.21% (active); in the experiment with RPMI-8226 leukemia, 21.5%; with OVCAR-8 ovarian, 22.8%. Besides, the growth in the experiment with OVCAR-5 ovarian was 47.2%; in the experiment with OVCAR-4 ovarian, 20.2%; in the experiment on SK-OV-3 ovarian it was 41%; with IGROV1 ovarian it was 39.8%; in the experiment on OVCAR-3 ovarian it was 27.2%; in the experiment with HS 578T breast, 64.1%. Moreover, the growth in the experiment on NCI/ADR-RES ovarian was 10.6%.
